Assay outcomes as filed in PubChem.
aSyn 5UTR act: Activators via SNCA 5'UTR binding, MLPCN; 300,000 compounds, 7.1% hits; AID 1814; alpha-synuclein 5'UTR reporter, activators screen; activity score, % (tested at 7.5 µM), hits read low; in the data active = activity score below about -60%
Numbers without * were called inactive. A selection follows.

SMILES	aSyn 5UTR act
Cc1cc(/C=N/Nc2ncnc(N)c2[N+](=O)[O-])c(C)n1-c1ccccc1	95
COc1ccc(C2CC(c3ccccc3)=NN2C(=O)COC(=O)c2cccnc2)cc1 (stereo not given)	-62*
CC1CCCCN1C(=O)c1cc(-c2ccc(Cl)c(Cl)c2)on1 (stereo not given)	-222*
O=C(c1cc(COc2ccc(F)cc2F)on1)N1CC2C[C@@H]3CC1C[C@H](C2)C3	-97*
CCCCc1c(C)nn(-c2nnc3c4ccccc4n(C)c3n2)c1C	-96*
COc1ccccc1C(NC(C)=O)c1cc(Cl)c2cccnc2c1O (stereo not given)	67
O=C1C(Cl)=C(NCc2cccnc2)C(=O)c2ccccc21	-141*
N#CC1=C2SC=C(c3ccc(Br)cc3)N2CCCC1=O	-257*
COc1ccc2[nH]c3nc(SC(C)C)nnc3c2c1	58
NC(=O)c1sc2nc(-c3ccccc3)ccc2c1N	-73*
CCn1c(C)c(/C=N/Nc2nc3ccccc3s2)c2ccccc21	-170*
COC(=O)c1sccc1NC(=O)c1ccc2c(c1)OCO2	-91*
O=C(NC(C(=O)c1ccccc1)n1ccc(=O)[nH]c1=O)c1ccccc1 (stereo not given)	-208*
CC(C)c1ccc(NC(=O)c2csnn2)cc1	-98*
CCOc1cc(C2NN=C(c3ccccc3)S2)ccc1OCc1ccccc1Cl (stereo not given)	-132*
O=C(NCc1cc2ccccc2[nH]1)c1ccccc1F	-81*
O=C(N/N=C/C(Br)=C/c1ccccc1)C(O)c1ccccc1 (stereo not given)	-74*
O=C(Oc1ccc(F)cc1C(=O)/C=C/c1cccs1)c1cccc([N+](=O)[O-])c1	-87*
Cn1c(N)c(C(=O)Nc2cccc(Cl)c2)c(=O)n(C)c1=O	-76*
Cc1nn(-c2ccc(N3CCCCC3)nn2)c(C)c1CCC(=O)Nc1ccc(F)cc1	-90*
COc1ccc(-c2csc(Nc3ccc(S(N)(=O)=O)cc3)n2)cc1OC	62
O=C(Nc1ccccc1Cl)c1cccs1	-71*
COc1ccc(C(=O)N/N=C/c2c[nH]c3ccccc23)cc1	-70*
Cc1ccc(NC(=O)CSc2ccccc2NC(=O)c2ccccc2)cc1Cl	-78*
COc1cccc(COC(=O)Nc2ccccc2F)c1	-146*
SMILES	aSyn 5UTR act
Cc1cccnc1NC(=S)NC(=O)c1oc2ccccc2c1C	-226*
COc1cccc(/C=N/N=C(\N)c2nonc2N)c1O	-105*
O=C(N/N=C/C=C/c1ccccc1)c1ccccn1	-166*
O=C(CSc1nnc(-c2cccs2)o1)N1CCCCC1	-99*
C#CCSc1nnc(-c2cccc3ccccc23)o1	-104*
CC(C)c1ccc(C(=O)NN2C(=O)C3CCCCC3C2=O)cc1 (stereo not given)	-85*
CCOc1ccc(OCc2ccc(C(=O)OCc3ccccn3)o2)cc1	-64*
COc1ccc2c(c1)C(=O)c1ccccc1CO2	-242*
COc1ccccc1NC(=O)c1cc2ccc(O)cc2o/c1=N\O	-97*
Cc1c(OCc2ccccc2)cccc1OCc1ccccc1	-71*
O=C1S/C(=C\C=C\c2ccco2)C(=O)N1c1ccc(O)cc1	-245*
CC1CCCN(c2nc3ccsc3c(=O)s2)C1 (stereo not given)	-148*
Cc1cccc2c1cnn2C(=O)Nc1ccccc1Br	-125*
Nc1c(-c2ccccn2)cnn1-c1nc(-c2ccc(F)cc2)cs1	-79*
O=c1cnc2ccccc2n1Cc1ccc(Br)cc1	-65*
O=C(NC1=NCCS1)c1sc2cc(Cl)cc(Cl)c2c1Cl	-64*
O=c1[nH]c(COc2ccc(Br)cc2Cl)nc2ccccc12	-167*
[O-]/C(=C(\C(=S)Nc1ccccc1F)[n+]1ccccc1)c1ccc(-c2ccccc2)cc1	-71*
Cc1ccc(/C=C2\SC(=S)N(CCCC(=O)Nc3cc(C)on3)C2=O)cc1	58
O=C(Nc1cccc(NC(=O)c2ccc([N+](=O)[O-])o2)c1)c1ccco1	-66*
CCOC(=O)c1c(C)oc2c1c(CN1CCN(C(=O)OCC)CC1)c(O)c1ccccc12	-205*
CC(C)(C)n1nc(-c2ccc(F)cc2)c2c(N)ncnc21	71
CCOc1ccc2nc(SCc3cccc(C)c3)nc(C)c2c1	-129*
O=S(=O)(Nc1ccc(-c2nc3cccnc3s2)cc1)c1cccs1	-89*
CCN(CC)C(=O)COc1ccc(-c2ccccc2)cc1	-116*
SMILES	aSyn 5UTR act
O=c1oc2cc(Cl)ccc2n1CSc1nc2ccccc2s1	-165*
Cc1ccc(N/N=C/c2ccc(N3CCOCC3)cc2)cc1C	-96*
COc1ccc(-c2cc(C(F)F)n3ncc(C(=O)N4CCc5ccccc54)c3n2)cc1	60
Cc1nn(-c2ccccc2)c(C)c1C(=O)OCC(=O)N(C)C1CCS(=O)(=O)C1 (stereo not given)	-90*
CC(=O)CSc1ncnc2c1oc1ccccc12	-65*
O=C(Nc1cccc([N+](=O)[O-])c1)c1ccc2c(c1)OCCO2	-124*
CCCCC(=O)Nc1ccc(NC(=S)NC(=O)c2cccs2)cc1OC	-107*
